Hits are enriched below; roughly 2.8% of the tested compounds scored in any of these assays.
PvdQ acylase: P. aeruginosa PvdQ acylase inhibitors, primary screen, biochemical, fluorescence, plate reader and imaging, single point | PvdQ acylase [Pseudomonas aeruginosa LESB58] | purified PvdQ acylase | inhibition, % at 10 µM | 340,000 tested, 0.063% active | AID 488965, 2010; in the data active means inhibition above about 30%, passing the limit was not always enough;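 further: 0% = vehicle neutral wells and 100% = reference inhibitor wells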
CDK5 p35 inh: inhibitors of human CDK5/p35 kinase, primary screen, biochemical, single concentration; Recombinant CDK5/p35, ADP-Glo luminescence, 60 min; inhibition, % at 10 µM; 330,000 tested, 0.01% active;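 active means highest replicate inhibition of at least 50% and at least 75% of replicates reaching 50%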;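 further: plate controls were DMSO neutral control for no effect and GW8510 at 10 µM for full effect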
Target sequence (Q00535 whole entry, looked up): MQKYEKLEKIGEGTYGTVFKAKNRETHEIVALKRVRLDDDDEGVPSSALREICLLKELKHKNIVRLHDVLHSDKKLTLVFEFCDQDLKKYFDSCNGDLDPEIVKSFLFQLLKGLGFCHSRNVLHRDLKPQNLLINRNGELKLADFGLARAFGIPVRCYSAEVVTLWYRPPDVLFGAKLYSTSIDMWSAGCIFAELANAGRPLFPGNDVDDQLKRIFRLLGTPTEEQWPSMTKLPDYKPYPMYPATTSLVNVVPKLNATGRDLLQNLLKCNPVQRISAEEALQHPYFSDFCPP
Target sequence (Q15078 whole entry, looked up): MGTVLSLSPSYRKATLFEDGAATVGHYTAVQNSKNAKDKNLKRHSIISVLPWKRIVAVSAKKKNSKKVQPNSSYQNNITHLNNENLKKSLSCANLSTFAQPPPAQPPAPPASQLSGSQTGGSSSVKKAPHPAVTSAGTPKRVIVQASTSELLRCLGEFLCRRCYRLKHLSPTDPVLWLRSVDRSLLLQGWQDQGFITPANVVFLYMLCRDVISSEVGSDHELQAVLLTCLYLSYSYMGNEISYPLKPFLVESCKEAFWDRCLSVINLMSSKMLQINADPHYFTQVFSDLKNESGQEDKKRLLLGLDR
dFosB activator: activators of delta FosB homodimer, primary screen, biochemical, fluorescence polarization, TAMRA-CDK5 oligo, single point | purified delta FosB; percent of positive-control signal above neutral wells | activation, % at 25 µM | 340,000 tested, 0.99% active;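 active means mean activation above about 17%, with every replicate also reaching it, limit read from the data, passing the limit was not always enough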
FGF22 binding: binders of human FGF22 protein, primary screen, FGF22 synaptogenesis inhibitor project, biophysical, thermal shift, single point; recombinant FGF22 thermal shift, SYPRO orange fluorescence; percent of sucrose octasulfate shift, DMSO zero; activity (Tm shift, normalised), % at 9.99 µM; 340,000 tested, 1.5% active; AID 651658, 2012;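 active means mean Tm shift, scaled 0 neutral to 100 positive control, at about 1.3% or above, every replicate too, limit read from the data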
SIRT5 inh: SIRT5 desuccinylase inhibitors, primary screen, biochemical, fluorescence imaging, single point, set 5; Purified SirT5, succinyl-peptide AMC, trypsin-coupled fluorescence; inhibition, % at 15 µM; 330,000 tested, 1.1% active; in the data active means inhibition above about 15%
PglD inh: C. jejuni PglD acetyltransferase inhibitors, primary screen, biochemical, DTNB colorimetric, single point. UDP-N-acetylbacillosamine N-acetyltransferase PglD (Campylobacter jejuni). purified PglD enzyme, DTNB colorimetric CoA detection. inhibition, % at 12.5 µM. 360,000 tested, 0.098% active; in the data active means inhibition above about 16%, passing the limit was not always enough
Numbers without * were called inactive; x = no result shown.

SMILES	PvdQ acylase	CDK5 p35 inh	dFosB activator	FGF22 binding	SIRT5 inh	PglD inh
O=C(C[C@@H]1CC[C@H]2[C@@H](COC[C@H](O)CN2C(=O)c2ccccn2)O1)N1CCN(c2ccccc2)CC1	x	x	x	0	5	3
COc1cccc(NC(=O)N2CC(=O)N3[C@H](C2)[C@@H](c2ccc(C#CCC4CCCC4)cc2)[C@@H]3CO)c1	x	x	x	0	21*	x
COc1cc2c(cc1OC)C(NC(=O)C(F)(F)F)CNC2=O (configuration not stated)	5	1	-2	43*	-1	x
O=C(N[C@H]1CC[C@@H](CC(=O)N2CCc3ccccc3C2)O[C@H]1CO)C1CCC1	x	x	x	0	-1	0
COCC#Cc1ccc2c(c1)O[C@H](CN(C)S(=O)(=O)c1cccc(F)c1)[C@@H](C)CN([C@@H](C)CO)S2(=O)=O	x	x	x	-1	5	-1
COc1ccc(C(=O)NC(=S)Nc2ccc(Cc3ccncc3)cc2)cc1	-9	-1	-10	44*	15	x
C[C@H]1CN([C@@H](C)CO)C(=O)c2cccc(NC(=O)CCCCCC(=O)Nc3ccccc3N)c2O[C@@H]1CN(C)Cc1ccc(Oc2ccccc2)cc1	x	x	x	0	24*	x
COc1ccc(CN(C)C[C@H]2Oc3c(NC(=O)c4ccc(-c5nccs5)cc4)cccc3C(=O)N([C@@H](C)CO)C[C@@H]2C)cc1	x	x	x	0	24*	-2
Cc1cc(C)n(-c2n[nH]c(C)c2[N+](=O)[O-])n1	-10	-1	0	44*	-3	x
COc1ccc(CN2C[C@H](O)COC[C@@H]3O[C@@H](CC(=O)NCCN4CCCC4)CC[C@H]32)cc1	x	x	x	0	x	-4
C[C@H](CO)N1C[C@H](C)[C@@H](CN(C)S(=O)(=O)c2ccc(Cl)cc2)OCc2ccccc2-c2ccccc2C1=O	x	x	x	0	x	15
NS(=O)(=O)c1ccc(NC(=O)COC(=O)/C=C/c2ccc([N+](=O)[O-])cc2)cc1	-11	-5	2	0	-2	2
O=C(C[C@H]1CC[C@H](NC(=O)Nc2ccccc2F)[C@H](CO)O1)NCc1ccc(-c2ccccc2)cc1	x	x	x	x	-1	x
C[C@H](NC(=O)c1nc[nH]c1C(=O)NC[C@@H](C)O)c1ccccc1	x	x	x	43*	x	-3
Cc1ccc(S(=O)(=O)N(C)C[C@H]2OCCCC[C@H](C)Oc3ccc(NS(=O)(=O)c4ccccc4)cc3C(=O)N([C@H](C)CO)C[C@H]2C)cc1	x	x	x	0	27*	-1
CC(C)NC(=O)Nc1ccc2c(c1)C(=O)N([C@@H](C)CO)C[C@H](C)[C@@H](CN(C)C(=O)NC(C)C)OCCCC[C@H](C)O2	x	x	x	0	0	0
CC(=O)N1C(=O)N(C(C)=O)C2C1N(C)C(=O)N2C(C)=O (configuration not stated)	-6	-4	-7	43*	-1	x
CC1(C)Cc2c(c(-c3ccco3)nc3sc4c(NCCO)ncnc4c23)CO1	-6	-1	-38	43*	10	x
COc1ccc(-n2nc3c(N4CCC(C(=O)NCc5ccccc5C)CC4)nnc(C)c3c2C)cc1	0	1	77*	x	x	2
O=C(CCNS(=O)(=O)c1ccc(Cl)cc1)OCC(=O)N1CCN(C(=O)c2ccco2)CC1	-12	1	5	13*	-2	x
CNC(=O)C[C@@H]1CC[C@@H]2[C@H](COc3ccc(NC(=O)Nc4cccc(C)c4)cc3C(=O)N2C)O1	x	x	x	0	-4	2
CC(=O)Nc1ccc(C(=O)NNC(=O)c2cccs2)cc1	-9	-1	-2	44*	-1	x
CC1CN(S(=O)(=O)c2ccc(CN3C(=O)c4cccnc4C3=O)cc2)c2ccccc2O1 (configuration not stated)	6	0	-5	0	0	-4
C[C@@H]1CCCCO[C@@H](CN(C)Cc2ccccc2)[C@H](C)CN([C@@H](C)CO)C(=O)c2cc(NC(=O)Cc3ccccc3)ccc2O1	x	x	x	0	1	-1
Cc1nc2c(n1O)CCC/C2=N\O	-7	2	-2	x	x	-1
SMILES	PvdQ acylase	CDK5 p35 inh	dFosB activator	FGF22 binding	SIRT5 inh	PglD inh
Cc1ccc(C(=O)OCC(=O)Nc2ccc(C(N)=O)cc2)s1	-14	0	2	0	-5	-8
COC(=O)c1cc(-c2ccc(Br)cc2)on1	92*	0	-1	0	-4	0
CCOC=C1C(=O)N(C(C)=O)c2cc(OC)c(OC)cc21	7	0	-4	43*	x	-4
O=C(C[C@H]1CC[C@H]2[C@@H](COC[C@H](O)CN2Cc2ccc(Oc3ccccc3)cc2)O1)Nc1nccs1	x	x	x	0	3	2
Cc1noc(C)c1NC(=O)Nc1ccc2c(c1)CC(=O)N([C@@H](C)CO)C[C@H](C)[C@H](CN(C)Cc1ccc(-c3ccccc3)cc1)O2	x	x	x	-1	3	x
Cc1ccc(NC(=O)COC(=O)/C=C/c2ccc(Br)o2)cc1S(=O)(=O)N(C)C	3	-1	-17	43*	-4	x
C[C@@H]1CCCCO[C@@H](CN(C)C(=O)C2CCCCC2)[C@H](C)CN([C@@H](C)CO)C(=O)c2cc(NC(=O)c3ccncc3)ccc2O1	x	x	x	0	17*	4
O=C(Cc1sc(-c2ccccc2Cl)nc1-c1ccccc1)Nc1ccccc1	-19	-4	-35	x	x	11
O=S(=O)(N[C@@H]1CC[C@H](CCn2cc(-c3cccnc3)nn2)O[C@H]1CO)c1ccccc1	x	x	x	0	8	2
C[C@@H]1CN([C@@H](C)CO)S(=O)(=O)c2ccc(-c3ccccc3)cc2O[C@H]1CN(C)C(=O)Cc1ccccc1	x	x	x	0	1	0
COc1cccc(C2=NCCc3cc4c(cc32)OCO4)c1OC	7	1	-3	x	x	0
Cc1cc(C)n(-c2cccc(CN(C)Cc3nc(-c4cnccn4)no3)c2)n1	-13	-2	-1	44*	-2	-2
Cc1ccccc1-c1ccccc1N	-2	-3	-2	44*	0	5
O=C(NCCOc1nc(N2CCCCC2)nc(N2CCOCC2)n1)Nc1ccccc1	-4	-1	4	x	x	-6
Cc1ccc(S(=O)(=O)N(C)CCCC(=O)NC(C)(C)CO)cc1	-15	-1	-4	0	27*	-2
CCC1(c2ccc(F)cc2)NC(=O)N(CC(=O)Nc2cc(S(=O)(=O)N(C)C)ccc2Cl)C1=O (configuration not stated)	-8	0	-6	44*	-4	x
C[C@@H]1CN([C@H](C)CO)S(=O)(=O)c2ccc(C#CC(C)(C)O)cc2O[C@H]1CN(C)Cc1ccncc1	x	x	x	0	0	-1

Screens as filed in PubChem BioAssay.
